The assay deals with Peroxisome proliferator-activated receptor gamma (Homo sapiens) (UniProt P37231). Put plainly: PPARg partial agonist activation, primary screen, cell-based, luciferase reporter, luminescence (AID 504452).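 Also: Cos-1 cells carrying PPARgamma and a response element luciferase reporter.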 To be noted: at 5 µM, stronger effect = higher value; activation (% of full agonist control): measured here: relative to full agonist control. (In general: Reporter assays use an easily measured gene product as a stand-in for the process of interest.)

The source made the active and inactive calls. Rule as the data show it: active = activation above about 85%; inactive = the rest.

Chain of Peroxisome proliferator-activated receptor gamma (Homo sapiens) (P37231 whole entry, looked up): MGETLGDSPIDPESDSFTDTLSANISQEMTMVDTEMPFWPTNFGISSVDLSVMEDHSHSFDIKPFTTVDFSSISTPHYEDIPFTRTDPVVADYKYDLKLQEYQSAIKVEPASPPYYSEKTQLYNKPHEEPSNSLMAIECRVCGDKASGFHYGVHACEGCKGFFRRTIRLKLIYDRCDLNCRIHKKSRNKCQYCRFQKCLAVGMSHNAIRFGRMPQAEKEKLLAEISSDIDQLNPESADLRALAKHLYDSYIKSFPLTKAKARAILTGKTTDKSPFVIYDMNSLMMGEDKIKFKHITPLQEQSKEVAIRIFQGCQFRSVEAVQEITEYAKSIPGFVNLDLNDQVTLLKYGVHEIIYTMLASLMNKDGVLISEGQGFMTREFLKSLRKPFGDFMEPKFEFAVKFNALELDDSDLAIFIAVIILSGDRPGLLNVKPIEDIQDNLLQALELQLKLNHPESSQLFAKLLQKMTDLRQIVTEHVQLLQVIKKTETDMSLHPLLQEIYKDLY

Regarding `O=C(O)COc1ccccc1/C=C1\C(=O)NC(=O)N(CCC2=CCCCC2)C1=O`, the activation (% of full agonist control) stood at 33.7% and the activation (% of partial agonist control) is 74.6% (inactive).

On to `CC(=O)Nc1cc(C(=O)N2CCC3(CC2)OCCO3)ccc1Sc1ccc(F)cc1`, for which the activation (% of full agonist control) turned out to be 37.4% and the activation (% of partial agonist control) was 82.7% (inactive).

The values above are taken from PubChem BioAssay AID504452 (The Scripps Research Institute Molecular Screening Center, 2011).
